Screening data as filed in PubChem.
Rows were chosen to be rich in hits. Some 7.5% of all compounds tested hit in one or more screens of this group.
NPC1 prom act: activates the NPC1 promoter; Potency, µM (doses to about 9.22 µM), for inactives: top-dose activation, hits mostly activators; 2.4% of 320,000 active; AID 485313; Huh7 NPC1 promoter luciferase reporter, 24 h; further: % of control where 0% means no effect; nearly all actives have a fitted effect of over 60% in size
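Compounds in DMSO were transferred onto Huh7 NPC1-luciferase reporter cells pre-incubated 2 h; after 24 h at 37 °C, Amplite reagent was dispensed and luminescence recorded 10 min later.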
SMN2 splice enh: enhancers of SMN2 splice variant expression | HEK293 SMN2-luciferase splicing reporter, luminescence, 30-36 h | AID 1458 | Potency, µM (titrated, usually from 46.1 µM), without a hit: top-dose activity change, positive = activation, most hits filed as activators | 2.8% of 210,000 active; further: % of control where 0% means no effect; nearly all actives have a fitted effect of over 55% in size
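HEK293 cells carry an SMN2 […]–luciferase reporter in which exon 7 inclusion puts luciferase in frame. Cells were plated 10-12 h before compound addition, then incubated 30-36 h at 37C. ONE-Glo luminescence was read; sodium butyrate at 4.5 mM final served as control.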
Rab9 promoter act: Rab9 promoter activation | Huh7 Rab9 promoter-luciferase reporter, luminescence, 24 h | Potency, µM (titrated, usually from 9.22 µM), without a hit: at the highest dose activation, negative = inhibition, hits mostly activators | 2.8% of 320,000 active | AID 485297; further: % of control where 0% means no effect; nearly all actives have a fitted effect of over 60% in size
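Luminescence from Amplite-detected luciferase (10 minutes, ambient) reports Rab9 promoter activation. Before that, stable Rab9-luciferase Huh7 cells (1500/well, reduced-serum OP-MEM I plus 10% FBS) were exposed to compound for 24 hours at 37C.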
Luc counter: blocks Kinase-Glo luciferase, a counter-screen artifact. Kinase-Glo luciferase, ATP luminescence, 8 min. Potency, µM (series often up to 38.3 µM), for inactives: at the highest dose activity change, negative = inhibition, most hits filed as inhibitors. Q27757. 0.28% of 200,000 active; further: on the % scale 0 is the no-effect control and ±100 the full control effect; nearly all actives have a fitted effect of over 60% in size
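Kinase-Glo luciferase light output from ATP and luciferin was measured with 10 uM ATP, within the enzyme's linear range. Buffer: 50 mM imidazole pH 7.2, 50 mM KCl, 7 mM MgCl2, 0.01% Tween 20, 0.05% BSA; luminescence read after 8 min at ambient temperature.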
FLuc counter: inhibits or activates purified firefly luciferase, miR-21 counter-screen; P08659; Potency, µM (top dose mostly 57.5 µM), for inactives: at the top dose activity change, negative = inhibition, actives largely listed as inhibitors; 6.9% of 360,000 active; purified FLuc, Km substrates, luminescence inhibition; AID 588342;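 further: plate controls were vehicle for no effect and reference inhibitor for full effect; nearly all actives have a fitted effect of over 55% in size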
Target sequence (P08659 whole entry, looked up): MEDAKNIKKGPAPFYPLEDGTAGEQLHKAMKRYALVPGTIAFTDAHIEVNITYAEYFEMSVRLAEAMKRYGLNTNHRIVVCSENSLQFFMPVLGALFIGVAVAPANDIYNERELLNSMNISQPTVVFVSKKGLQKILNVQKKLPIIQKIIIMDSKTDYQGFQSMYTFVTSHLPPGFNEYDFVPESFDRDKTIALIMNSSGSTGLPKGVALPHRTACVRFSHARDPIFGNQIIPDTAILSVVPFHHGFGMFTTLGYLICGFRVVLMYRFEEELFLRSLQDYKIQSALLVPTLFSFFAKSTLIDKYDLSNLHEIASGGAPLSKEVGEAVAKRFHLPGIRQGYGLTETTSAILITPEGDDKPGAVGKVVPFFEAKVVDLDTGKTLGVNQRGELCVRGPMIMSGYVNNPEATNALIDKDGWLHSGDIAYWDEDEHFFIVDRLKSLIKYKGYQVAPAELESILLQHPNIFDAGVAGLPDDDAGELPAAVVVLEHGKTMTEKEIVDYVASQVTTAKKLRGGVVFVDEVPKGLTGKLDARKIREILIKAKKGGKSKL
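Biochemical qHTS of compounds, final roughly 60 µM downward over six points, against 10 nM purified firefly luciferase using Km concentrations of substrates (10 uM D-luciferin, 10 uM ATP) in Tris acetate pH 7.5 buffer; luminescence output.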
ELG1 genotoxic: induces genotoxicity in HEK293T cells with luciferase-tagged ELG1 | AID 504466 | 1.3% of 330,000 active | HEK293T ELG1-luciferase reporter, luminescence, 16 h | Potency, µM (titrated, usually from 46 µM), for the others: at the top dose activity change, positive = activation, usual class: activators; further: % of control where 0% means no effect; nearly all actives have a fitted effect of over 60% in size
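Genotoxic stress is detected as increased luminescence from luciferase-tagged ELG1 in HEK293T cells, measured with ONE-Glo after a 16 hr treatment at 37 °C.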
Active calls of the source: *; ? = inconclusive; / = not tested or not shown; [ ] = dose if it differs, or a comment. The call rests on the fitted dose curve; in most records, active means well fitted curve in the direction sought with a large enough effect; inconclusive means small, poorly fitted or top-dose-only effect, or another doubt; inactive means no such curve, though single readings can be large; an effect the other way counts as inactive or inconclusive. Potency means the concentration at half of the fitted maximal effect.

SMILES	NPC1 prom act	SMN2 splice enh	Rab9 promoter act	Luc counter	FLuc counter	ELG1 genotoxic
Cc1ccc(-c2nn(-c3ccc(F)cc3F)c3c2cnc2c(F)cccc23)cc1	/	/	/	/	-8%	/
Cc1nn(-c2ccccc2)c2c1C(c1ccccc1)C(C#N)=C(N)O2 (stereo unspecified)	-2%	-7%	-1%	3%	-1%	-1%
Nc1nc(CSc2ncn(-c3ccccc3)n2)cs1	2µM*	16µM*	1.3µM*	-1%	11µM*	?
Cc1cccc(CCn2c(=O)c3ccccc3n(Cc3cccc(F)c3)c2=O)c1	/	14%	/	/	?	/
COc1ccc(N=NC2=C(O)CC(C)(C)CC2=O)cc1	3.5µM*	?	16%	-9%	13µM*	?
CSc1ccccc1NC(=O)C1=CC(c2ccc3c(c2)OCO3)=NS(=O)(=O)N1C	/	/	/	/	-1%	/
Clc1cc2nc(-c3cccnc3Cl)[nH]c2cc1Cl	0.89µM*	/	?	/	3µM*	4.6µM*
Cc1ncoc1C(=O)Nc1ccccc1-c1ccccc1	-4%	2%	-6%	2%	0%	2%
N.N.O=C(O)C1(C(=O)O)CCC1.[Pt+2]	4%[46.1 µM]	/	0%[46.1 µM]	/	/	/
O=C(Nc1scc(-c2ccccc2)c1C(=O)O)c1ccccc1F	21%	/	20%	/	27µM*	6%
Cc1ccccc1Nc1c(-c2ccc(Cl)s2)nc2cccc(C)n12	/	-35%	/	/	-2%	/
CCNc1nc2ccccc2[nH]1	-4%	-19%	5%	3%	-1%	1%
CC(C)(C)c1ccc(C(=O)NCCc2csc3nc(-c4ccccc4F)nn23)cc1	/	/	/	/	12µM*	/
C=CCn1c(-c2ccc(OC)cc2)nc2ccccc21	16%	?	30%	-24%	13µM*	0%
COc1ccccc1NC(=O)CSc1nc2nc(C)cc(C)c2c(=O)[nH]1	-2%	3.5µM*	-3%	4%	-1%	17%
C/C=C1\C(=O)C[C@H]2[C@@H]3CCC4=CC(=O)CC[C@]4(C)[C@H]3CC[C@]12C	/	-35%	/	/	/	/
O=C(Nc1ccccc1)Nc1cccc2ccccc12	11%	/	19%	/	?	0%
COc1ccc(Br)cc1CNC(=O)CN1C(=O)c2cccnc2Oc2ccc(C)cc21	/	/	/	/	-13%	/
COc1cc(/C=C(\C#N)c2nc3ccccc3[nH]2)ccc1OC(=O)c1ccco1	26%	35µM*	?	?	0.95µM*	?
Cc1nn2c(-c3ccc(F)cc3)ccnc2c1Br	-7%	/	-5%	/	0%	1%
Oc1ccc(-c2nc3ccccn3c2Nc2ccc3c(c2)OCCO3)cc1	/	41%	/	/	19µM*	/
CC1Oc2ccccc2C=C1/C=N/NC(=O)c1ccncc1 (stereo unspecified)	0%	/	-2%	/	17µM*	0%
COc1ccc(NC(=O)c2ccc3c(c2)OCCO3)cc1OC	1.4µM*	/	2.2µM*	/	2.7µM*	5.6µM*
Cc1ccc2nc(/C=C/c3cccc(F)c3)ccc2c1	3.5µM*	10µM*	2µM*	-3%	1.2µM*	1.8µM*
COc1cc(OC)c(C(=O)OCC(=O)c2cc(C)n(CC3CCCO3)c2C)cc1OC (stereo unspecified)	-1%	7%	3%	3%	21µM*	2%
SMILES	NPC1 prom act	SMN2 splice enh	Rab9 promoter act	Luc counter	FLuc counter	ELG1 genotoxic
Cc1ccc(N=C2NC(=O)CS2)cc1C	-2%	/	1%	/	0%	0%
COc1ccc(-c2cc(C(=O)N3CCCc4ccccc43)no2)cc1OC	-3%	-6%	1%	0%	?	-2%
Clc1ccc(/C=C\c2nc(Cl)c(-c3ccc(Cl)cc3)c(Cl)n2)cc1	/	-4%[9.22 µM]	/	-4%[7.66 µM]	/	/
COc1ccccc1C(=O)NC(=S)N1CCc2ccccc21	1%	6%	0%	2%	-20%	5%
CC(=O)c1cccc(NC(=O)NC2CCCCCCC2)c1	25%	/	24%	/	17µM*	2%
COC(=O)c1ccc(N=Nc2ccccc2)cc1	14%	20%	?	-5%	5.4µM*	2%
COc1ccccc1NC(=O)CSc1nnc(N)s1	/	/	/	/	-2%	/
CCN(CC)c1ccc(/C=N/N2C(=O)c3ccccc3C2=O)c(O)c1	21%	?	23%	-6%	?	-4%
COc1ccccc1CNC(=O)C(=O)c1cn(CC(=O)N2CCOCC2)c2ccccc12	-1%	/	12%	/	?	4%
O=S1(=O)N=C(Nc2nncs2)c2ccccc21	-2%	-11%	-1%	-1%	19µM*	-1%
Cc1cc(C)c(S(=O)(=O)N2CCC(n3c(C(F)(F)F)nc4cccnc43)CC2)c(C)c1	/	/	/	/	-11%	/
COc1cccc(C2=NNC(=NCc3ccccc3)SC2)c1	19%	?	?	-1%	21µM*	2%
Cc1ccn2c(C(=O)c3ccc(Cl)cc3)cnc2c1	3.5µM*	22%	1.4µM*	-10%	2.1µM*	1.2µM*
Cc1cc(C(=O)CSc2nncs2)c(C)n1-c1c(C)n(C)n(-c2ccccc2)c1=O	-4%	-8%	2%	-5%	2%	8%
O=C(c1ccc(F)cc1F)N1CCCN(c2nc(-c3ccccc3)ns2)CC1	0%	/	0%	/	3%	-4%
Cc1ccc(-c2csc(NC(=O)c3ccccc3F)c2C(=O)O)cc1	?	/	4%[1.84 µM]	/	21µM*	-4%
O=C(COc1cc([N+](=O)[O-])cc2cccnc12)NCCC1=CCCCC1	-5%	/	4%	/	0%	-9%
O=C(Nc1cccc(C(F)(F)F)c1)c1cc(S(=O)(=O)N2CCCC2)c[nH]1	/	/	/	/	17µM*	/
Cc1nc(S/C(=C/c2ccc(-c3cccc(Cl)c3)o2)C(=O)O)n[nH]1	0%	-23%	4%	-4%	5.4µM*	-4%
COc1ccc(OCc2ccc(/C=N\NC(=O)c3sccc3C)o2)cc1	?	/	?	/	27µM*	13%
O=C(NC1=NCCS1)c1ccc(-c2ccc(Cl)cc2)o1	2µM*	13µM*	2µM*	-3%	1.9µM*	2.1µM*
COc1ccccc1NCC(=O)c1ccc(C)c(C)c1	2%	/	-1%	/	17µM*	0%
Cc1ccc(Cl)cc1-n1ncc2c(Nc3ccc4c(c3)OCCO4)ncnc21	/	/	/	/	11µM*	/
Cc1cc(C(=O)Nc2nc3ccc(Cl)cc3s2)nn1C	1.4µM*	/	0.63µM*	/	2.1µM*	?
Oc1ccc(Cl)cc1CNc1cnc2ccccc2c1	-4%	/	4%	/	-13%	4%
